Measured values: the supplement of paper PMC8975748
Where a name gives a salt, the structure may show the parent alone.

Each compound was assayed on Saccharomyces cerevisiae BY4741 SeMeCo community (assay: z-score of subpopulation abundance vs DMSO median, subpopulation auxotrophic for LU; higher = larger share of this subpopulation than in DMSO controls). Conditions: 10 µM; 24 h; SM minimal medium; subpopulation (auxotrophy): LU.
Outline: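 Subpopulation abundance was reported as a z-score against the median of vehicle wells. The Saccharomyces cerevisiae BY4741 community, carrying four plasmids that each restored one auxotrophy and encoded a distinct fluorescent protein, was grown 24 h in minimal SM medium in 384-well plates holding library drugs at 10 µM final. Cells were paraformaldehyde-fixed and imaged by automated confocal microscopy, with single-auxotroph fluorescent strains used for thresholds and autofluorescence correction.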

Structure (SMILES)	z-score of subpopulation abundance
CN[C@@H]1[C@H](O[C@H]2[C@H](O[C@H]3[C@H](O)[C@@H](O)[C@H](NC(=N)N)[C@@H](O)[C@@H]3NC(=N)N)O[C@@H](C)[C@]2(O)CO)O[C@@H](CO)[C@H](O)[C@H]1O [Dihydrostreptomycin sulfate]	-0.74
C=CCc1ccc(O)c(-c2ccc(O)c(CC=C)c2)c1 [Honokiol]	-1.84
COCCCN1CCC(NC(=O)c2cc(Cl)c(N)c3c2OCC3)CC1 [Prucalopride]	0.77
COCC(=O)Nc1cc(Sc2ccccc2)ccc1N=C(NC(=O)OC)NC(=O)OC [Febantel]	-0.37
Cc1ccsc1/C=C/C1=NCCCN1C [Morantel tartrate]	0.13
CCn1cc(C(=O)O)c(=O)c2cc(F)c(N3CCNCC3)cc21 [Norfloxacin]	-0.24
CC[C@H]1OC(=O)C[C@@H](O)[C@H](C)[C@@H](O[C@@H]2O[C@H](C)[C@@H](O[C@H]3C[C@@](C)(O)[C@@H](O)[C@H](C)O3)[C@H](N(C)C)[C@H]2O)[C@@H](CC=O)C[C@@H](C)C(=O)/C=C/C(C)=C/[C@@H]1CO[C@@H]1O[C@H](C)[C@@H](O)[C@@H](OC)[C@H]1OC [Tylosin]	0.45
COC(=O)C1=C(C)NC(C)=C(C(=O)OC2CCCN(Cc3ccccc3)C2)C1c1cccc([N+](=O)[O-])c1 (stereo not given) [Benidipine HCl]	0.07
CC1=C[C@H]2C(=O)O[C@H]3C[C@@H](C/C=C(\C)C[C@@H](C)/C=C/C=C4\CO[C@H](/C1=N\O)[C@@]42O)O[C@@]1(CC[C@H](C)[C@@H](C)O1)C3.CC[C@H]1O[C@]2(CC[C@@H]1C)C[C@@H]1C[C@@H](C/C=C(\C)C[C@@H](C)/C=C/C=C3\CO[C@@H]4/C(=N\O)C(C)=C[C@@H](C(=O)O1)[C@]34O)O2 [Milbemycin Oxime]	-0.7
CC1=Nc2ccc(Cl)cc2S(=O)(=O)N1 [Diazoxide]	-0.67
O=C(O)c1cc(O)c2c(c1)[C@H]([C@H]1c3cc(C(=O)O)cc(O)c3C(=O)c3c(O[C@@H]4O[C@H](CO)[C@@H](O)[C@H](O)[C@H]4O)cccc31)c1cccc(O[C@@H]3O[C@H](CO)[C@@H](O)[C@H](O)[C@H]3O)c1C2=O [Sennoside A]	0.29
Oc1ccc([C@H]2COc3cc(O)ccc3C2)cc1 [Equol]	-0.26
COc1ccc2cc(CCC(C)=O)ccc2c1 [Nabumetone]	-0.78
CO/N=C(\C(=O)N[C@@H]1C(=O)N2C(C(=O)O)=C(CSc3nc(=O)c(O)nn3C)CS[C@H]12)c1csc(N)n1 [Ceftriaxone Sodium Trihydrate]	0.56
CO/N=C(\C(=O)N[C@@H]1C(=O)N2C(C(=O)OC(C)OC(C)=O)=C(COC(N)=O)CS[C@H]12)c1ccco1 (stereo not given in full) [Cefuroxime axetil]	-0.86
CNCCCN1c2ccccc2CCc2ccccc21 [Desipramine Hydrochloride]	-0.28
CCCCCOc1ccccc1/C(=C\SC)n1ccnc1 [Neticonazole Hydrochloride]	-2.84
CC(C(=O)O)c1ccc2c(c1)[nH]c1ccc(Cl)cc12 (stereo not given) [Carprofen]	-3.11
CCC(C)n1ncn(-c2ccc(N3CCN(c4ccc(OCC5COC(Cn6cncn6)(c6ccc(Cl)cc6Cl)O5)cc4)CC3)cc2)c1=O (stereo not given) [Itraconazole]	-0.44
C=CCN1CCCC1CNC(=O)c1cc2nn[nH]c2cc1OC (stereo not given) [Alizapride HCl]	0.9

Structure (SMILES)	z-score of subpopulation abundance
CO/N=C(\C(=O)N[C@@H]1C(=O)N2C(C(=O)O)=C(CSc3nc(C)c(CC(=O)O)s3)CS[C@H]12)c1csc(N)n1 [Cefodizime Sodium]	0.22
C[C@H](NCc1ccc(OCc2cccc(F)c2)cc1)C(N)=O [Safinamide Mesylate]	0.54
Cc1ccnc(NS(=O)(=O)c2ccc(N)cc2)n1 [Sulfamerazine]	0.43
N=C(N)NS(=O)(=O)c1ccc(N)cc1 [Sulfaguanidine]	-0.67
C=C[C@H]1CN2CC[C@H]1C[C@@H]2[C@@H](O)c1ccnc2ccc(OC)cc12 [Quinidine sulfate]	0.61
O=C(Nc1ccc(Oc2ccc(Cl)cc2)c(Cl)c1)c1cc(I)cc(I)c1O [Rafoxanide]	-0.7
COC(=O)Nc1nc2cc(C(=O)c3ccccc3)ccc2[nH]1 [Mebendazole]	0.33
Nc1nc(N)c2nc(-c3ccccc3)c(N)nc2n1 [Triamterene]	-7.06
CC(=O)N1CCN(c2ccc(OCC3COC(Cn4ccnc4)(c4ccc(Cl)cc4Cl)O3)cc2)CC1 (stereo not given) [Ketoconazole]	-0.4
Cc1onc(-c2ccccc2)c1C(=O)N[C@@H]1C(=O)N2[C@@H]1SC(C)(C)[C@@H]2C(=O)O [Oxacillin sodium monohydrate]	0.83
CC[C@H]1OC(=O)[C@H](C)[C@@H](O[C@H]2C[C@@](C)(OC)[C@@H](O)[C@H](C)O2)[C@H](C)[C@@H](O[C@@H]2O[C@H](C)C[C@H](N(C)C)[C@H]2O)[C@](C)(O)C[C@@H](C)C(=O)[C@H](C)[C@@H](O)[C@]1(C)O [Erythromycin thiocyanate]	-0.22
CCn1cc(C(=O)O)c(=O)c2cc(F)c(N3CCNC(C)C3)c(F)c21 (stereo not given) [Lomefloxacin HCl]	0.53
CNS(=O)(=O)CCc1ccc2[nH]cc(C3CCN(C)CC3)c2c1 [Naratriptan HCl]	0.2
CO[C@@]1(NC(=O)CSC[C@@H](N)C(=O)O)C(=O)N2C(C(=O)O)=C(CSc3nnnn3C)CS[C@@H]21 [Cefminox Sodium]	0.8
CNCCCC1c2ccccc2C=Cc2ccccc21 [Protriptyline hydrochloride]	0.57
CC1CCc2c(N3CCC(O)CC3)c(F)cc3c(=O)c(C(=O)O)cn1c23 (stereo not given) [Nadifloxacin]	0.62
C[n+]1ccccc1/C=N/O [Pralidoxime chloride]	0.11
Oc1ccc(Cl)c2cccnc12 [Cloxiquine]	6.41
N[C@H]1CONC1=O [L-Cycloserine]	1.02
CCN(CC)CC#CCOC(=O)C(O)(c1ccccc1)C1CCCCC1 (stereo not given) [Oxybutynin chloride]	-1.2
